# Experimental data from PubChem BioAssay (NCATS).
# Several values for one entry are separate records, joined by “and”; a condition that tells them apart may be missing. Equal values may be shown once. Values without a mark were called inactive. Results filed as inconclusive are left out. Entries that show only a call come without a potency. Activity calls are given as the source filed them. Calls come from the whole dose curve; as a rule, active = well fitted curve in the direction sought with a large enough effect; inconclusive = small, poorly fitted or top-dose-only effect, or another doubt; inactive = no such curve, though single readings can be large; an effect the other way counts as inactive or inconclusive.
# Key:
# [1] = target: Glutathione peroxidase 1 (Homo sapiens) (UniProt P07203); experiment: Primary qHTS Assay for Inhibitors of Recombinant Selenoprotein Glutathione Peroxidase 1 (GPX1) (AID 1845191); note: nearly all actives have a fitted effect of over 65% in size
# Sequence of Glutathione peroxidase 1 (Homo sapiens) (P07203 whole entry, looked up): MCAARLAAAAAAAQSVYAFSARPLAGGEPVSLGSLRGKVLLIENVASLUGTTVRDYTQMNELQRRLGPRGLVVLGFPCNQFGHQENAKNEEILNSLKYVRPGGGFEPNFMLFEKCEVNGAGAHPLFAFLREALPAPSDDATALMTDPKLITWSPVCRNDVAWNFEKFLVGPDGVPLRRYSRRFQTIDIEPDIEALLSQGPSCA
# How it was run: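 Recombinant GPX1 (10 nM final) was preincubated with compound for 30 min at room temperature, then reacted with 1 mM GSH, 0.5 mM CHP, 0.5 mM NADPH and 100 nM glutathione reductase; NADPH fluorescence (340/450 nm) was read at 0 and 15 min.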
# [2] = target: Phospholipid hydroperoxide glutathione peroxidase GPX4 (Homo sapiens) (UniProt P36969); experiment: Primary qHTS Assay for Inhibitors of Recombinant Selenoprotein Glutathione Peroxidase 4 (GPX4) (AID 1845192); note: nearly all actives have a fitted effect of over 65% in size; note: potency is the fitted concentration of half-maximal effect; for activity change, negative = inhibition: series mostly up to about 50 µM
# Sequence of Phospholipid hydroperoxide glutathione peroxidase GPX4 (Homo sapiens) (P36969 whole entry, looked up): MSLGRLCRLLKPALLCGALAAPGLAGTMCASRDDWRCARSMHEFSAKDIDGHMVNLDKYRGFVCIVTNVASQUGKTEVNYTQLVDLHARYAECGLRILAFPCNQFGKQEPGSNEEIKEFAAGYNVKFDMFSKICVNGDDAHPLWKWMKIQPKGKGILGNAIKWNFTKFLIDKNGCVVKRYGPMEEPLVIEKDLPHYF
# How it was run: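 GR-coupled readout: 100 nM GR, 1 mM GSH, 0.5 mM NADPH; NADPH fluorescence (ex 340/em 450 nm) read at t=0 and after 15 min RT. GPX4 200 nM, preincubated 30 min with compound; substrate 0.5 mM CHP.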
# [3] = Quantitative High-Throughput drug screen in 47 multiple myeloma cell lines against the NCATS MIPE library collection: FR4_PLB cell viability assay (AID 1918924; note: nearly all actives have a fitted effect of over 35% in size; note: potency is the fitted concentration of half-maximal effect)
# How it was run: (§1)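 CellTiter-Glo luminescence (ATP) after 48 h compound exposure, 37C/5% CO2; 500 cells/well; MIPE 4.0 approved/investigational drugs pinned in; DMSO = 100%, media only = 0% viability.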
# [4] = Quantitative High-Throughput drug screen in 47 multiple myeloma cell lines against the NCATS MIPE library collection: Delta47_JCRB cell viability assay (AID 1918925; note: nearly all actives have a fitted effect of over 45% in size; note: potency is the fitted concentration of half-maximal effect)
# How it was run: (§2)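 Steps: seed 500 cells per well; pin-transfer MIPE 4.0 library; incubate 48 h at 37C, 5% CO2, humidified; add CellTiter-Glo, 5 min room temperature; read luminescence.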
# [5] = Quantitative High-Throughput drug screen in 47 multiple myeloma cell lines against the NCATS MIPE library collection: EJM_DSMZ cell viability assay (AID 1918926; note: nearly all actives have a fitted effect of over 30% in size; note: potency is the fitted concentration of half-maximal effect)
# How it was run: as §2
# [6] = Quantitative High-Throughput drug screen in 47 multiple myeloma cell lines against the NCATS MIPE library collection: AMO1_DSMZ cell viability assay (AID 1918927; note: nearly all actives have a fitted effect of over 30% in size; note: potency is the fitted concentration of half-maximal effect)
# How it was run: as §2
# [7] = Quantitative High-Throughput drug screen in 47 multiple myeloma cell lines against the NCATS MIPE library collection: ARP1_JJKsccF8 cell viability assay (AID 1918928; note: nearly all actives have a fitted effect of over 40% in size; note: potency is the fitted concentration of half-maximal effect)
# How it was run: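 Myeloma cells, 500 per well, were exposed to MIPE 4.0 drugs by pin transfer for 48 h at 37 °C, 5% CO2. Viability was read as ATP luminescence with CellTiter-Glo, normalised to DMSO-only (100%) and medium-only (0%) wells.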
# [8] = Quantitative High-Throughput drug screen in 47 multiple myeloma cell lines against the NCATS MIPE library collection: Karpas620_DSMZ cell viability assay (AID 1918959); note: nearly all actives have a fitted effect of over 30% in size; note: potency is the fitted concentration of half-maximal effect
# How it was run: as §1
# [9] = Quantitative High-Throughput drug screen in 47 multiple myeloma cell lines against the NCATS MIPE library collection: ARD_JJKsccE7 cell viability assay (AID 1918929; note: potency is the fitted concentration of half-maximal effect)
# How it was run: as §2
# [10] = target: Luciferin 4-monooxygenase (Photinus pyralis) (UniProt P08659); experiment: Primary firefly luciferase (FLuc) qHTS assay for identification of artifact compounds. (AID 1845220); note: series mostly up to about 54 µM; nearly all actives have a fitted effect of over 60% in size
# How it was run: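 Reaction readout was CCD-imaged luminescence, taken 5 min after adding 10 nM purified firefly enzyme to compound-treated wells holding 10 uM luciferin and ATP in pH 7.6 buffer.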
# [11] = Primary fluorescence-based thiol-reactive (MSTI) qHTS assay for identification of artifact compounds. (AID 1845221);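 note: series mostly up to about 54 µM; thiol-reactive compounds lower the probe fluorescence signal; nearly all actives have a fitted effect of over 65% in size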
# How it was run: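 Probe: MSTI 4 uM, PBS pH 7.4, 2% DMSO. Incubation 1 h, RT, light-protected. Readout fluorescence 525/598 nm.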
# [12] = test system: Nanoluciferase (engineered Oplophorus gracilirostris luciferase); experiment: Primary Nanoluciferase (NLuc) qHTS assay for identification of artifact compounds. (AID 1845222);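 note: NLuc secreted into diluted conditioned medium of S16 cells; series mostly up to about 54 µM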
# How it was run: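 Concentration-response data were obtained by luminescence after 5 min with Nano-Glo substrate at 1:100. The enzyme was diluted S16 NLuc-expressing cell medium, preincubated with compound for 15 min at RT. Curves were fitted with a 4-parameter Hill model.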
# [13] = Primary redox qHTS assay for identification of artifact compounds. (AID 1845223)
# How it was run: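 Amplex Red (25 uM) and HRP (250 mU/mL) in HBSS, with compounds for 15 min, then 250 uM DTT for 30 min, room temperature, dark. Fluorescence 525/598 nm read; normalized to DMSO and 10 uM DA3003; Hill fit.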
structure (smiles),measurement,setting,value
CC(=O)OC[C@@H]1O[C@@H](n2ccc(=O)[nH]c2=O)[C@H](OC(C)=O)[C@H]1OC(C)=O,Potency,[1],inactive
same,Potency,[2],inactive
same,Potency,[3],inactive
same,Potency,[4],inactive
same,Potency,[5],inactive
same,Potency,[6],inactive
same,Potency,[7],inactive
same,Potency,[8],inactive
Nc1nc2c(c(=O)[nH]1)N(C=O)[C@H](CNc1ccc(C(=O)N[C@@H](CCC(=O)O)C(=O)O)cc1)CN2,Potency,[1],inactive
same,Potency,[2],inactive
same,Potency,[3],inactive
same,Potency,[4],inactive
same,Potency,[5],inactive
same,Potency,[7],inactive
same,Potency,[8],inactive
C#Cc1cccc(Nc2ncnc3cc(OCCOC)c(OCCO)cc23)c1,Potency,[1],inactive
same,Potency,[2],inactive
same,Potency,[3],7.43 µM (active)
same,Potency,[4],1.05 µM (active)
same,Potency,[6],2.35 µM (active)
same,Potency,[7],23.5 µM (active)
same,Potency,[9],418 nM (active)
CC(C)[C@H](CO)Nc1nc(Nc2cccc(Cl)c2)c2ncn(C(C)C)c2n1,Potency,[1],inactive
same,Potency,[2],inactive
same,Potency,[3],16.6 µM (active)
same,Potency,[4],18.7 µM (active)
same,Potency,[5],23.5 µM (active)
same,Potency,[6],inactive
same,Potency,[7],23.5 µM (active)
same,Potency,[8],inactive
Cn1cc(C2=C(c3c4n(c5ccccc35)CCC(CN)C4)C(=O)NC2=O)c2ccccc21 (stereo unspecified),outcome,[1],inactive [at 9.52 µM]
same,"activity change, negative = inhibition",[2],-6.23% [at 9.73 µM]
same,Potency,[3],18.7 µM (active)
same,Potency,[4],5.26 µM (active)
same,Potency,[5],9.35 µM (active)
same,Potency,[6],10.5 µM (active)
same,Potency,[7],18.7 µM (active)
same,Potency,[9],7430 nM (active)
same,Potency,[8],9.35 µM (active)
CCN(C(=O)c1c(O)c2c(Cl)cccc2n(C)c1=O)c1ccccc1,Potency,[1],inactive
same,Potency,[2],inactive
same,Potency,[3],inactive
same,Potency,[4],inactive
same,Potency,[5],inactive
same,Potency,[7],inactive
same,Potency,[8],16.6 µM (active)
CN(CC(=O)N(Cc1ccc(C2CCCCC2)cc1)c1ccc(C(=O)O)c(O)c1)S(=O)(=O)c1c(F)c(F)c(F)c(F)c1F,Potency,[1],inactive
same,Potency,[2],11.4 µM (active)
same,Potency,[3],20.9 µM (active)
same,Potency,[4],5.9 µM (active)
same,Potency,[5],18.7 µM (active)
same,Potency,[6],5.26 µM (active)
same,Potency,[7],23.5 µM (active)
same,Potency,[9],11800 nM (active)
same,Potency,[8],2.96 µM (active)
COc1ccc(Nc2cc(-c3cnc(N)nc3)nc(N3CCOCC3)n2)cn1,Potency,[1],inactive
same,Potency,[2],inactive
same,Potency,[3],4.18 µM (active)
same,Potency,[4],1.48 µM (active)
same,Potency,[6],3.72 µM (active)
same,Potency,[7],0.469 µM (active)
same,Potency,[9],372 nM (active)
same,Potency,[8],2.64 µM (active)
Nc1ccn(C[C@@H](CO)OCP(=O)(O)O)c(=O)n1,"activity, negative = inhibition",[1],-28.5% [at 0.4 µM] and -6.08% [at 9.52 µM]
same,"activity change, negative = inhibition",[2],4.75% [at 0.409 µM] and -14.5% [at 9.73 µM]
same,Potency,[3],inactive
same,Potency,[4],inactive
same,Potency,[6],inactive
same,Potency,[7],inactive
Cn1cnc(=N)c2[nH]cnc21,Potency,[1],inactive
same,Potency,[2],inactive
same,Potency,[3],0.148 µM (active)
same,Potency,[4],0.132 µM (active)
same,Potency,[5],0.526 µM (active)
same,Potency,[7],0.118 µM (active)
same,Potency,[9],105 nM (active)
same,Potency,[8],0.296 µM (active)
NC(=O)Nc1sc(-c2ccc(F)cc2)cc1C(N)=O,Potency,[1],inactive
same,Potency,[2],inactive
same,Potency,[4],0.187 µM (active)
same,Potency,[5],1.87 µM (active)
same,Potency,[6],0.132 µM (active)
same,Potency,[7],2.96 µM (active)
same,Potency,[9],296 nM (active)
same,Potency,[8],1.48 µM (active)
NC(=O)c1cccc(-c2cccc(OC(=O)NC3CCCCC3)c2)c1,Potency,[1],inactive
same,Potency,[2],inactive
same,Potency,[5],inactive
same,Potency,[6],inactive
same,Potency,[7],inactive
same,Potency,[8],inactive
O=c1ccn([C@@H]2O[C@H](CO)[C@H](O)[C@@H]2F)c(=O)[nH]1,Potency,[1],inactive
same,Potency,[2],inactive
same,Potency,[7],inactive
CCCNS(=O)(=O)Nc1ncnc(OCCOc2ncc(Br)cn2)c1-c1ccc(Br)cc1,Potency,[1],inactive
same,Potency,[2],inactive
same,Potency,[4],2.64 µM (active)
same,Potency,[7],inactive
C[C@H](CCC(=O)O)[C@H]1CCC2C3C[C@H](O)[C@@H]4C[C@H](O)CC[C@]4(C)C3CC[C@@]21C (stereo partly specified),Potency,[1],inactive
same,Potency,[2],inactive
same,Potency,[3],inactive
same,Potency,[5],inactive
same,Potency,[6],inactive
same,Potency,[7],inactive
same,Potency,[8],inactive
C=C[C@@H]1CN2CCC1C[C@H]2[C@H](O)c1ccnc2ccc(OC)cc12 (stereo partly specified),Potency,[1],inactive
same,Potency,[2],inactive
same,Potency,[6],inactive
same,Potency,[8],inactive
O=C(O)CCCCCC(=O)NN=C1CCCC1,Potency,[1],inactive
same,Potency,[2],inactive
same,Potency,[3],inactive
same,Potency,[5],inactive
same,Potency,[6],inactive
same,Potency,[7],inactive
same,Potency,[9],inactive
same,Potency,[8],inactive
Cc1cc(Nc2ncc3c(n2)N(C)C(=O)N(c2cc(NC(=O)c4cccc(C(F)(F)F)c4)ccc2C)C3)n(C)n1,Potency,[1],inactive
same,Potency,[2],inactive
same,Potency,[3],0.418 µM (active)
same,Potency,[5],0.662 µM (active)
same,Potency,[6],0.833 µM (active)
same,Potency,[7],0.743 µM (active)
same,Potency,[9],935 nM (active)
same,Potency,[8],1.48 µM (active)
OC[C@H]1OC(O)C[C@@H](O)[C@H]1O (stereo partly specified),Potency,[1],inactive
same,Potency,[2],inactive
same,Potency,[3],inactive
same,Potency,[5],inactive
same,Potency,[7],inactive
same,Potency,[8],inactive
CC(C=CC=C(C)C=CC1=C(C)CCCC1(C)C)=CC=CC=C(C)C=CC=C(C)C=CC1=C(C)CCCC1(C)C,outcome,[1],inactive [at 0.4 µM]
same,outcome,[2],inactive [at 0.409 µM]
same,Potency,[5],6.62 µM (active)
same,Potency,[6],20.9 µM (active)
same,Potency,[9],20900 nM (active)
same,Potency,[8],20.9 µM (active)
CCCCCCCN(CC)CCCC(O)c1ccc(NS(C)(=O)=O)cc1 (stereo unspecified),Potency,[1],inactive
same,Potency,[2],inactive
same,Potency,[3],inactive
same,Potency,[6],23.5 µM (active)
same,Potency,[7],inactive
same,Potency,[9],20900 nM (active)
CC1(C)O[C@@H]2C[C@H]3[C@@H]4CCC5=CC(=O)C=C[C@]5(C)[C@@H]4[C@@H](O)C[C@]3(C)[C@]2(C(=O)CO)O1,Potency,[1],inactive
same,Potency,[2],inactive
same,Potency,[5],inactive
same,Potency,[7],0.0372 µM (active)
same,Potency,[9],5.3 nM (active)
N[C@H]1CN(c2c(F)cc3c(=O)c(C(=O)O)cn(C4C[C@@H]4F)c3c2Cl)CC12CC2 (stereo partly specified),Potency,[1],inactive
same,Potency,[10],inactive
same,Potency,[11],inactive
same,outcome,[12],inactive
same,Potency,[13],inactive
same,Potency,[3],inactive
same,Potency,[4],inactive
same,Potency,[5],inactive
same,Potency,[6],inactive
same,Potency,[7],inactive
same,Potency,[8],inactive
CC(C(C)N1CC(=O)NC(=O)C1)N1CC(=O)NC(=O)C1 (stereo unspecified),Potency,[1],inactive
same,Potency,[2],inactive
same,Potency,[5],inactive
same,Potency,[6],0.332 µM (active)
same,Potency,[8],inactive
CCCCCCCCCCCCCCCC(=O)OC[C@@H](NC(=O)C(Cl)Cl)[C@H](O)c1ccc([N+](=O)[O-])cc1,Potency,[1],inactive
same,Potency,[2],inactive
same,Potency,[5],inactive
same,Potency,[6],inactive
same,Potency,[7],inactive
same,Potency,[9],inactive
same,Potency,[8],inactive
